In PubChem BioAssay AID1942 (Johns Hopkins Ion Channel Center, 2009):
In all, about 2,400 compounds went through this assay and about 580 (24%) were called active.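 The calls were made as follows: active = activity change at or above the mean plus 3 SD of buffer wells without dofetilide, per plate; inactive = the rest.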 The list is a sample of the results.

molecular target: Potassium voltage-gated channel subfamily KQT member 2 (Rattus norvegicus) (UniProt O88943); experiment: rat KCNQ2 channel activation by compounds alone, confirmation, counter-screen for hERG block protector project, cell-based, CHO, FluxOR thallium flux (AID 1942); settings: CHO-KCNQ2 cells, FluxOR thallium flux fluorescence; at 10 µM; hits give high values;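 also: normalized value minus buffer-control mean plus three SD of buffer wells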
Sequence (O88943 whole entry, looked up): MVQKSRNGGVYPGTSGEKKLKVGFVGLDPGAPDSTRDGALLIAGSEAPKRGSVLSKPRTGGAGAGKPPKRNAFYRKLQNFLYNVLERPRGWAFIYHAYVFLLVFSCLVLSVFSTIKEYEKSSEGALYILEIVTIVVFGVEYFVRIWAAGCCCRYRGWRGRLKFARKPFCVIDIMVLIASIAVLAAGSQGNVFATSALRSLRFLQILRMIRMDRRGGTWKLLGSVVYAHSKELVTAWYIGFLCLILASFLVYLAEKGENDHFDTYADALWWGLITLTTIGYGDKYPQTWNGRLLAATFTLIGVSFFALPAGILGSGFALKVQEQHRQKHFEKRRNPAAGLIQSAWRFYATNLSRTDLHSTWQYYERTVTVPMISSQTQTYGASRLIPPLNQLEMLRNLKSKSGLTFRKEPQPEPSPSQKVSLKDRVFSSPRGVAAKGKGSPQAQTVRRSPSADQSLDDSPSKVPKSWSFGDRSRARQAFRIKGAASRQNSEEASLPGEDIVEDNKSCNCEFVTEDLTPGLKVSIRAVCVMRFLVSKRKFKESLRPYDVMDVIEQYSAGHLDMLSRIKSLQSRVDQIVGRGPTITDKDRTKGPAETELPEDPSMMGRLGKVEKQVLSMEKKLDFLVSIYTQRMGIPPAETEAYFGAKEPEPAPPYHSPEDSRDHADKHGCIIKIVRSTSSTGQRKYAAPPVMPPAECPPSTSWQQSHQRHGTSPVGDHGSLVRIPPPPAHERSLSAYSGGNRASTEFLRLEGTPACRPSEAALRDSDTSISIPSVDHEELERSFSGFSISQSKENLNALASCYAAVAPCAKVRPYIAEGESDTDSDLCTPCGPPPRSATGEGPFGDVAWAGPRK

Q: Which activity change, less the hit threshold does the source give for `O=C(NC(=S)Nc1ccccc1Br)c1ccco1` here?
A: 18.2% (active)

Q: `Cc1ccc2c(c1)N(CCC(=O)NCc1cccnc1)C(=O)CO2` was tested. Which activity change, less the hit threshold did it give?
A: -10.8% (inactive)

Q: `CN(C)CCCN=C(NO)c1ccc(Cl)cc1Cl` was tested. Which activity change, less the hit threshold did it give?
A: -14.9% (inactive)

Q: Which activity change, less the hit threshold does the source give for `COC(=O)c1c(NC(=S)Nc2ccc(F)cc2[N+](=O)[O-])sc2c1CCCCC2` here?
A: 1.5% (active)

Q: With `Cc1ccc(-n2ccc(=O)c(C(=O)Nc3ccc(S(=O)(=O)Nc4nccs4)cc3)n2)cc1` as the compound, how does the activity change, less the hit threshold read?
A: -13.6% (inactive)

Q: Which activity change, less the hit threshold does the source give for `c1ccc(Oc2cccc(OCCn3cncn3)c2)cc1` here?
A: -14.9% (inactive)

Q: `O=C(N/N=C/c1cc(Cl)ccc1O)c1ccccc1Br` was tested. Which activity change, less the hit threshold did it give?
A: 6.8% (active)

Q: With `O=C(NC(=S)Nc1ccc(N2CCCCC2)cc1)c1cccs1` as the compound, how does the activity change, less the hit threshold read?
A: -9.5% (inactive)

Q: `CCCN1C(=O)/C(=C/c2ccc3c(c2)OCO3)NC1=S` was tested. Which activity change, less the hit threshold did it give?
A: -10.1% (inactive)

Q: For `CCc1c(C)sc(NC(=O)CN2CCN(C(=O)c3ccco3)CC2)c1C(=O)OC`, which activity change, less the hit threshold is on record?
A: 16.7% (active)

Q: For `O=c1c2ccc(Cl)cc2nc(-c2cccc(C(F)(F)F)c2)n1O`, which activity change, less the hit threshold is on record?
A: 118% (active)

Q: For `COc1ccc(OCC(=O)Nc2c3c(nn2-c2ccc(OC)cc2)CS(=O)(=O)C3)cc1`, which activity change, less the hit threshold is on record?
A: -16.4% (inactive)

Q: For `COc1cc(/C=C2/OC(=O)c3cc([N+](=O)[O-])ccc32)cc(OC)c1OC`, which activity change, less the hit threshold is on record?
A: -15.4% (inactive)

Q: `S=c1nc(SCc2ccccc2)[nH]c2ccccc12` was tested. Which activity change, less the hit threshold did it give?
A: 73.5% (active)

Q: With `O=c1ccn(Cc2ccc(F)cc2)c2ccnc(C(F)(F)F)c12` as the compound, how does the activity change, less the hit threshold read?
A: -16.3% (inactive)

Q: How did the activity change, less the hit threshold turn out when `CC(=O)Cn1c(=O)c2c(nc3n2CCCN3Cc2ccccc2)n(C)c1=O` was run?
A: -11.9% (inactive)

Q: With `Nc1cccc2c1C(=O)N(CC(=O)NC13CC4CC(CC(C4)C1)C3)C2=O` as the compound, how does the activity change, less the hit threshold read?
A: -18.4% (inactive)

Q: `CCNC(=O)C/C(C)=N/NC(=O)C(=O)Nc1ccc(CC)cc1` was tested. Which activity change, less the hit threshold did it give?
A: 4.9% (active)

Q: Which activity change, less the hit threshold does the source give for `CCOC(=O)c1sc2nc(Cc3ccc(Cl)cc3)[nH]c(=S)c2c1C` here?
A: -4.8% (inactive)

Q: For `CCOC(=O)C(=CNc1cc(C)ccn1)C(=O)OCC`, which activity change, less the hit threshold is on record?
A: -11.3% (inactive)

Q: `CCOC(=O)N1CCN(C(=O)CN(c2ccc(OCC)cc2)S(C)(=O)=O)CC1` was tested. Which activity change, less the hit threshold did it give?
A: -17.4% (inactive)

Q: `Cc1cc(C)c(-c2c(O)c3c(n(C)c2=O)CC(C)(C)CC3=O)c(C)c1` was tested. Which activity change, less the hit threshold did it give?
A: -18.3% (inactive)

Q: With `C=CCN(c1ccc(Cl)cc1)S(=O)(=O)c1cccc(C(=O)O)c1` as the compound, how does the activity change, less the hit threshold read?
A: 4.4% (active)

Q: For `O=C(Nc1cc(Cl)ccc1O)C1CC(c2ccccc2Cl)=NO1` (stereo not drawn), which activity change, less the hit threshold is on record?
A: -19.1% (inactive)

Q: For `O=[N+]([O-])c1cccc(NC(=S)Nc2nc(-c3ccccc3Cl)cs2)c1`, which activity change, less the hit threshold is on record?
A: -7.3% (inactive)

Q: For `CCOc1ccc(N=Nc2cc(C(C)C)ccc2O)cc1`, which activity change, less the hit threshold is on record?
A: -9.1% (inactive)

Q: `CC(C)OC(=O)C1CC(C)(O)C(=O)C(C(=O)OC(C)C)C1c1ccc([N+](=O)[O-])cc1` (stereo not drawn) was tested. Which activity change, less the hit threshold did it give?
A: -20.5% (inactive)

Q: How did the activity change, less the hit threshold turn out when `CC(C)(C)NC(=O)C(=O)NNC(=O)c1cccc(Br)c1` was run?
A: 16.4% (active)

Q: Which activity change, less the hit threshold does the source give for `Cc1ccc(C(=O)NC(C)c2ccc(C)c(C)c2)s1` (stereo not drawn) here?
A: 24.3% (active)

Q: How did the activity change, less the hit threshold turn out when `CCc1cc2c(=O)n(CCC(C)C)c(=S)[nH]c2s1` was run?
A: 54% (active)

Q: `Cc1ccc2c(CN3CCOCC3)cc(=O)oc2c1` was tested. Which activity change, less the hit threshold did it give?
A: -5.1% (inactive)

Q: With `CCOc1ccc(C(C)NC(=S)NC2CCCCC2)cc1` (stereo not drawn) as the compound, how does the activity change, less the hit threshold read?
A: 9.5% (active)

Q: How did the activity change, less the hit threshold turn out when `Cc1cccc(/C=N/NC(=O)c2cc(Br)ccc2O)n1` was run?
A: 0.2% (active)

Q: Which activity change, less the hit threshold does the source give for `O=C1NC(=S)/C(=C\c2ccc(-c3ccccc3Cl)o2)S1` here?
A: -18.7% (inactive)

Q: Which activity change, less the hit threshold does the source give for `COc1ccc(C(=O)NC(=S)N(Cc2ccccc2)Cc2ccccc2)cc1` here?
A: 28.4% (active)

Q: Which activity change, less the hit threshold does the source give for `Cc1c(Cl)c([N+](=O)[O-])nn1CC(=O)NCC(C)C` here?
A: -16.4% (inactive)

Q: For `CCn1c(=S)[nH]c2c(c1=O)C(C)(C)Cc1ccccc1-2`, which activity change, less the hit threshold is on record?
A: 35.3% (active)

Q: How did the activity change, less the hit threshold turn out when `CCC(C)C(NC(=O)C(C)NC(=O)CNC(=O)CNC(=O)OCc1ccccc1)C(=O)OC` (stereo not drawn) was run?
A: -19.3% (inactive)

Q: Which activity change, less the hit threshold does the source give for `CC(Sc1n[nH]c(=O)[nH]c1=O)C(=O)OCc1ccccc1` (stereo not drawn) here?
A: -11.2% (inactive)

Q: `CCN1CCN(CC(=O)c2ccc(OC)cc2)CC1` was tested. Which activity change, less the hit threshold did it give?
A: -18.4% (inactive)

Q: For `Cc1cccc(NC(=O)C(=O)NNC(=O)c2ccc(C(C)(C)C)cc2)c1`, which activity change, less the hit threshold is on record?
A: 110% (active)

Q: With `CCOC(=O)c1sc(NN=C(C(=O)OC)C(=O)OC)c(C(=O)OCC)c1C` as the compound, how does the activity change, less the hit threshold read?
A: -9.1% (inactive)

Q: For `S=c1[nH]nc(-c2ccco2)n1/N=C/C(Cl)=C/c1ccccc1`, which activity change, less the hit threshold is on record?
A: -17.6% (inactive)

Q: How did the activity change, less the hit threshold turn out when `O=c1cc(-c2ccccc2)cc(-c2ccccc2)n1O` was run?
A: 57.6% (active)

Q: With `O=C(COc1ccc(S(=O)(=O)NCc2ccccc2)cc1Cl)NCC1CCCO1` (stereo not drawn) as the compound, how does the activity change, less the hit threshold read?
A: -14.4% (inactive)

Q: With `Cc1ccc(NC(=O)CN2C(=O)S/C(=C\c3cccn3-c3cccc(C(=O)O)c3)C2=O)c(C)c1` as the compound, how does the activity change, less the hit threshold read?
A: -17.1% (inactive)

Q: `CC12CN3CC(C)(CN(C1)C3c1ccc3c(c1)OCO3)C2=O` (stereo not drawn) was tested. Which activity change, less the hit threshold did it give?
A: -15.9% (inactive)

Q: How did the activity change, less the hit threshold turn out when `Nc1ncnc(Oc2cccc3cccnc23)c1[N+](=O)[O-]` was run?
A: -25.4% (inactive)
